Out of some 69,000 compounds screened, about 8,600 (12%) showed an effect of 50% or more. The full list was thinned out, with strong results kept by preference.

This assay relates to Plasmodium berghei. Briefly: Screen against P. berghei liver stage (PbLuc), transformed with Luciferase, at 10uM. It is filed as functional, HepG2. The settings on record: tested at 10 uM.
`CN(Cc1ccccc1O)CC1CCCN(CCc2ccc(Cl)cc2)C1` (stereo not given): the INHIBITION turned out to be 5.36%.

For `CCC[C@@H]1CN(C(=O)c2cc(-c3cccs3)n(C)n2)C[C@H]1NS(C)(=O)=O`, the INHIBITION was 18.8%.

Regarding `Cn1cc(I)c(C(=O)NC2CCCCC2)n1`, the INHIBITION was 25.4%.

Turning to `CCn1ncc2c1CN(C(=O)c1ccc3c(c1)OCO3)CC2COC` (stereo not given), the INHIBITION is given as 50.7%.

Regarding `CC(=O)NC1Cc2ccc(S(=O)(=O)NCCNc3ccccn3)cc2C1` (stereo not given), the INHIBITION was -18.8%.

Take `O=C(COCC(=O)N1CCCCCC1)NCc1cccc(Br)c1`: the INHIBITION was 14.1%.

Consider `Cc1cccc(NCc2nc(C)ccc2O)c1`, for which the INHIBITION amounted to 24.8%.

`CC(C)NC(=O)c1ccc2nnc(C3CCN(S(C)(=O)=O)C3)n2c1` (stereo not given): the INHIBITION is on record as 10.6%.

As to `C/N=C1/c2cc3cc(OC)ccc3n2CCN1Cc1ccccc1`, the INHIBITION came to 67.6%.

For `O=C(Nc1ccccc1F)C1=NN(c2ccccc2)C(=O)CN1`, the INHIBITION turned out to be -73.1%.

Regarding `O=C(C1CC1)N1CCC2(CC1)CNCCO2`, the INHIBITION was 51.2%.

On to `O=C(NCCCN1CCc2ccccc2C1)c1ccccc1Br`, for which the INHIBITION is 5.03%.

For the compound `CCC[C@@H]1CN(Cc2ccccc2OC(F)(F)F)C[C@H]1NC(C)=O`, the INHIBITION is listed as 19.7%.

Turning to `COCCN1CCc2ncnc(OC(C)C)c2CC1`, the INHIBITION amounted to 37.5%.

Consider `COCCNC(=O)Nc1ccc(-n2cncn2)c(F)c1`, for which the INHIBITION is 58.2%.

On to `CN(CC(F)(F)F)C(=O)COc1nc(Cc2ccc(F)cc2)no1`, for which the INHIBITION is recorded as 40.6%.

`COc1c(C2CCCN2C(=O)c2ccc(C(N)=O)s2)c(C)nn1C` (stereo not given): the INHIBITION was 2.93%.

Turning to `Cc1ccc(CN2CC[C@H]3OCC[C@@H](C(=O)NCC4CC4)[C@@H]3C2)s1`, the INHIBITION is 5.96%.

In the case of `COCC1CN(S(=O)(=O)N(C)C)Cc2cnn(CC3CCCC3)c21` (stereo not given), the INHIBITION is listed as -17.1%.

With `Fc1ccc2[nH]c3c(c2c1)CCN1C(c2ccncc2)N2CCC31CC2` (stereo not given), the INHIBITION is listed as -62.4%.

Consider `CC(C)OCCN(C)C(C)c1cccc(S(N)(=O)=O)c1` (stereo not given), for which the INHIBITION stood at 26.3%.

For the compound `CC(C)n1cnnc1CNC(=O)c1cnn(-c2ccccc2)c1`, the INHIBITION was found to be -20.3%.

In the case of `COc1ccc(-c2n[nH]c(C)c2CC(=O)NCC2CCCO2)cc1` (stereo not given), the INHIBITION worked out at 39.7%.

Consider `O=C(CCn1cccn1)NCCOc1ncc(Cl)cc1Cl`, for which the INHIBITION was determined as 53.3%.

With `O=C(NCCNC(=O)C1CCN(c2ncccn2)CC1)c1ccoc1`, the INHIBITION is 15.1%.

For the compound `CC(C)(C)Nc1c(C2CCCN(C(=O)C3CC3)C2)nc2ccccn12` (stereo not given), the INHIBITION amounted to 14.05%.

As to `CC[C@@H]1N(Cc2ccco2)CCC[C@]12CCC(=O)N2C`, the INHIBITION was 6.27%.

As to `CC(C)N1CCCC2(CCN(Cc3nncn3C(C)C)C2)C1=O` (stereo not given), the INHIBITION was -27.4%.

For `c1ccc(-c2nnc([C@H]3CCN(C4CCC4)C3)o2)cc1`, the INHIBITION was 46.4%.

With `Cc1ccc(CN(CCCn2ccnc2)Cc2cnn(C)c2)s1`, the INHIBITION is given as 24.4%.

For `Cc1c(NCCO)cccc1OC1CCCC1`, the INHIBITION worked out at -64.6%.

Regarding `Cc1cc(CN2CCN(C(=O)NC(C)c3ccc(C)o3)CC2)on1` (stereo not given), the INHIBITION amounted to 13.75%.

Turning to `CCNC(=O)N1CCC(NC(=O)NCCc2cccc(C)c2)C1` (stereo not given), the INHIBITION turned out to be 77.7%.

Regarding `CCOc1ncccc1CNC(=O)Nc1cc(C)nn1C`, the INHIBITION is given as -19.6%.

Consider `CSCCC(NC(=O)c1ccc2ccccc2n1)C(=O)O` (stereo not given), for which the INHIBITION was 42.6%.

For `Cc1nc2c(C)cccc2cc1C(=O)N1CCC2(CCNCC2)CC1`, the INHIBITION is recorded as 47.7%.

`O=C(NC1CC1)[C@H]1C[C@H]2OCC[C@H]2N(Cc2ccc(F)cc2)C1`: the INHIBITION is given as -15.3%.

On to `Cc1ccc(C(=O)Cc2c(Cl)nc3n(C)c(=O)n(C)c(=O)n23)cc1`, for which the INHIBITION was found to be 85%.

Take `Cc1cc(=O)[nH]c(-n2nc(C)c(CCC(=O)NCc3cccs3)c2C)n1`: the INHIBITION is listed as 72.2%.

With `O=C(c1ccccn1)N1CC[C@H]2[C@H]1CCN2S(=O)(=O)C1CC1`, the INHIBITION is given as -60.2%.

For the compound `CC(C)c1noc(CN2CCN(C(=O)OC(C)(C)C)C(C)C2)n1` (stereo not given), the INHIBITION is listed as 33.6%.

As to `CCn1cc(CN2CCCC(c3[nH]ncc3-c3ccc(F)cc3)C2)cn1` (stereo not given), the INHIBITION is listed as 9.52%.

As to `Cc1nc(CN2CCCC(C)(CO)C2)no1` (stereo not given), the INHIBITION is listed as 68.1%.

Take `CN1CCC2(CCN(C(=O)c3cccnc3)C2)C1` (stereo not given): the INHIBITION was 12.2%.

`Cc1nn(C)c(Cl)c1CNCc1cccnc1N1CCN(C)CC1`: the INHIBITION was 13.4%.

Regarding `OCc1cc2ccccc2nc1NCC1(O)CCC1`, the INHIBITION amounted to 58.2%.

As to `CS(=O)(=O)N1CCC(CNC(=O)c2cnccn2)CC1`, the INHIBITION stood at 43.8%.

As to `Cc1ncc2c(n1)CN(Cc1nc(-c3ccsc3)oc1C)CC2`, the INHIBITION is recorded as -4.92%.

For the compound `O=C(NCC1CCOCC1)[C@@H]1C[C@@H]2CCN(Cc3ccco3)C[C@H]2O1`, the INHIBITION turned out to be 2.74%.

With `CC(C)C(C)NC(=O)c1cc(Br)c2c(c1)OCCO2` (stereo not given), the INHIBITION came out at 23.5%.

In the case of `Cc1cccc(NC(=O)[C@@H]2CCCN2CC(=O)N2CCCCCC2)n1`, the INHIBITION is -3.83%.

As to `COCCNc1nc(-c2ccc(S(=O)(=O)N3CCCCC3)cc2)cs1`, the INHIBITION worked out at -1.16%.

Regarding `Cc1ccc(C)c(S(=O)(=O)NCCC(=O)NCc2ccoc2)c1`, the INHIBITION stood at -0.514%.

For the compound `c1ccc(N2CCOC3(CCCN(c4nncs4)C3)C2)nc1` (stereo not given), the INHIBITION is 3.95%.

Regarding `COCCN1CC(=O)c2sc(NCc3ccccc3)nc2C1`, the INHIBITION was found to be -0.371%.

The values are drawn from ChEMBL document CHEMBL4513216, “Probing the Open Global Health Chemical Diversity Library for Multistage-Active Starting Points for Next-Generation Antimalarials” (ACS Infect Dis, 2020).
